# Screening data deposited in PubChem BioAssay by National Center for Advancing Translational Sciences (NCATS).
# This is a sample that favours compounds with a hit; in the whole collection about 1.1% have one here.
# Vaccinia mCherry – qHTS for Stage-Specific Inhibitors of Vaccinia Orthopoxvirus: mCherry Reporter Primary qHTS; Vaccinia virus mCherry reporter infection, fluorescence; Potency, µM (series often up to 36.5 µM), for inactives: at the top dose activity change, negative = inhibition, usual class: inhibitors; actives 0.63% (n = 310,000); AID 720579, 2013; calls by dose curve; tested in A549 cells; further: nearly all actives have a fitted effect of over 35% in size
# AmpC no deterg – qHTS Inhibitors of AmpC Beta-Lactamase (assay without detergent) | P00811 | Potency, µM (doses to about 57.1 µM), without a hit: at the highest dose activity change, negative = inhibition, usual class: inhibitors | AID 485341, 2010 | AmpC nitrocefin hydrolysis, absorbance 480 nm, 0.0001% Triton | actives 0.52% (n = 330,000);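 further: plate controls were no compound for no effect and no enzyme for full effect; nearly all actives have a fitted effect of over 20% in size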
# Target sequence (P00811 whole entry, looked up): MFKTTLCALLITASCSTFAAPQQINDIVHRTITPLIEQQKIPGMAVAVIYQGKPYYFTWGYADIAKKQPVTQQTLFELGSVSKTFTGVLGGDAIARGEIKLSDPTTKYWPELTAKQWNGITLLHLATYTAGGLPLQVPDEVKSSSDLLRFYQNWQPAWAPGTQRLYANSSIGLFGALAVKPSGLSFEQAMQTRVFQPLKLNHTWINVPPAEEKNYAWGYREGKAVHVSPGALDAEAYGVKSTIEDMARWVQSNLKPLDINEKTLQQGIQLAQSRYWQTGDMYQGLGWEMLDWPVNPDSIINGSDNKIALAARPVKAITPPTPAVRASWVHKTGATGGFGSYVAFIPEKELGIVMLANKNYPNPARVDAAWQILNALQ
#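 20 mM phosphate pH 7.0 + 0.01% (detergent screen) or 0.0001% Triton X-100; 5.3 nM AmpC reagent; cpd preinc 15 min RT; nitrocefin (800 uM stock) to start; A480 q20 s × 4 min; Activity was normalised to no-enzyme and no-compound control wells.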
# Vaccinia Venus – qHTS for Stage-Specific Inhibitors of Vaccinia Orthopoxvirus: Venus Reporter Primary qHTS. Vaccinia virus Venus reporter expression, fluorescence. AID 720580, 2013. Potency, µM (titrated, usually from 36.5 µM), inactives show at the highest dose activity change, negative = inhibition, actives largely listed as inhibitors. actives 0.46% (n = 330,000); calls by dose curve; tested in A549 cells; further: nearly all actives have a fitted effect of over 30% in size
# AmpC detergent – qHTS Inhibitors of AmpC Beta-Lactamase (assay with detergent) | AmpC hydrolysis of nitrocefin, absorbance 480 nm, 0.01% Triton | Potency, µM (doses to about 114 µM), for inactives: top-dose activity change, negative = inhibition, most hits filed as inhibitors | actives 0.041% (n = 370,000) | AID 485294, 2010;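 further: 0% = no-compound wells and -100% = no-enzyme wells; nearly all actives have a fitted effect of over 25% in size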
#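 20 mM phosphate pH 7.0 + 0.01% (detergent screen) or 0.0001% Triton X-100; 5.3 nM AmpC reagent; cpd preinc 15 min RT; nitrocefin (800 uM stock) to start; A480 q20 s × 4 min; Activity was normalised to no-enzyme and no-compound control wells.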
# Active calls of the source: *; i = inactive; u = inconclusive; x = no result given; [ ] = another dose, or the depositor's remark. Unless noted, the call rests on the fitted dose curve; in most records, active means well fitted curve in the direction sought with a large enough effect; inconclusive means small, poorly fitted or top-dose-only effect, or another doubt; inactive means no such curve, though single readings can be large; an effect the other way counts as inactive or inconclusive. Unless noted, on the % scale 0 is the no-effect control and ±100 the full control effect; potency means the concentration at half of the fitted maximal effect.
SMILES,Vaccinia mCherry,AmpC no deterg,Vaccinia Venus,AmpC detergent
COc1ccc2c(CC(=O)OCC(=O)Nc3ccc(C)cc3)coc2c1,x,-33%,x,-14%
Cc1ccccc1NC1=C/C(=N\S(=O)(=O)c2ccc(C(=O)O)cc2)c2ccccc2C1=O,32µM*,-26%,u,u
COc1ccc(-c2csc(Nc3ccc(S(N)(=O)=O)cc3)n2)cc1OC,x,16µM*,x,-5%
Cc1c(C(=O)N(C)C2CCOC2)cnn1-c1ncc2c(n1)-c1ccccc1CCC2 (stereo not drawn),-8%,x,7%,x
Cc1nc(NCc2cccc3c2OCO3)sc1-c1ccn(CC2CCCN(C)C2)n1 (stereo not drawn),-7%,x,12%,x
O=C(Nc1ncc(S(=O)(=O)c2ccc([N+](=O)[O-])cc2)s1)c1ccccc1F,-8%[7.34 µM],-29%,2%[7.34 µM],5%
COc1cccc(/C=N/NC(=O)c2cnccn2)c1O,4.5µM*,-5%,-5%,6%
CC1Cc2ccccc2N1Cc1cc(=O)c(OCC(=O)Nc2ccccc2)co1 (stereo not drawn),-10%,35µM*,-6%,-13%
CCC(Oc1ccccc1)C(=O)NC1C(=O)N2C1SC(C)(C)C2C(=O)O (stereo not drawn),i,28µM*,-7%,32µM*
C=CCOc1ccccc1/C=N/NC(=O)c1ccc(Cl)cc1Cl,-14%,25µM*,-2%,1%
CCCCN(CCC(=O)O)c1ccc(/C=C/c2ccnc3ccccc23)cc1,u,x,-8%,x
Cc1cc2oc(=O)c(CC(=O)NCCCN(C)C)c(C)c2c2occ(C(C)(C)C)c12,13µM*,199%,u,-2%
O=C(COc1ccccc1C(=O)Nc1ccccc1)Nc1ccccc1-c1ccccc1,-28%,x,-23%,x
COc1ccccc1N1CCN(c2nc(CNC(=O)c3cc(C)oc3C)nc3ccccc23)CC1,-13%,x,-5%,x
CCOc1ccc(C(NC(C)=O)c2cc(Cl)c3cccnc3c2O)cc1 (stereo not drawn),5µM*,x,u,x
O=C(Oc1c(Cl)cc(Cl)c2cccnc12)c1ccco1,13µM*,-18%,u,7%
Cc1cc(C(=O)N/N=C/c2ccc([N+](=O)[O-])cc2)c2ccccc2n1,x,-15%,x,3%
COc1ccc(NC(=O)N(C)[C@H]2C[C@H]3c4[nH]c5ccc(-c6ccc(OC)cc6)cc5c4CCN3C(=O)[C@H]2[C@H](C)O)cc1,-27%,x,u,x
Cc1ccc(C2CC(c3ccc(F)cc3)Nc3nc(N)nn32)cc1 (stereo not drawn),-11%,42%,-15%,-14%
COC(=O)c1cccc(C(=O)N2CCc3c(cnc(C)c3CNC(=O)c3ccsc3)C2)c1,-7%,x,13%,x
Cc1ccc(NC(=O)c2cc(-c3ccc(C)c(C)c3O)n[nH]2)cc1C,-13%,-23%,-17%,-17%
CCc1ccc(NC(=O)CSc2nnc(Cc3cccn3C)n2-c2ccc(F)cc2)cc1,x,13µM*,x,-17%
Cc1ccc(Nc2nc(-c3c(C)nc4ccccn34)cs2)cc1,u,-34%,10µM*,-14%
NC(=O)CC1(CC(=O)O)CCCCC1,x,-31%,x,71µM*
Cc1cc(C)cc(NCc2cc(=O)oc3cc(-c4ccccc4)c(O)cc23)c1,u,-53%,-17%,u
SMILES,Vaccinia mCherry,AmpC no deterg,Vaccinia Venus,AmpC detergent
O=C1NC(=O)N(Cc2ccco2)C(=O)/C1=C/C=C/c1ccco1,-7%,13µM*,71%,-10%
CSc1ccccc1C(=O)NCc1nc(-c2cccc(NC(=O)c3ccoc3C)c2)oc1C,u,x,-29%,x
COCCN(C)C(=O)c1cnn(-c2ncc3c(n2)-c2ccccc2CC3)c1C,-3%,x,-17%,x
COc1ccc(NC(=O)/C=C/c2cc(Br)ccc2OC)cc1,x,-34%,-16%,3%
COc1cc(=O)n2c(c1C(=O)NC(C)c1ccco1)CCN(C(=O)c1cccc(C)c1C)CC2 (stereo not drawn),-12%,x,-8%,x
COc1cc2nc(Cl)nc(NC3CCN(Cc4ccccc4)CC3)c2cc1OC,-18%,x,-30%,x
COc1ccc(C(=O)NCc2nc(-c3ccccc3NC(=O)c3cc(C)oc3C)oc2C)cc1F,-11%,x,-8%,x
COc1cc(/C=N/NC(=O)c2cc(-c3cccn3C)n[nH]2)cc(OC)c1OC,x,-30%,x,u
O=[N+]([O-])c1ccc(/C=N/NC(=S)Nc2ccc(Cl)cc2Cl)s1,x,14µM*,x,-4%
Cc1cnc(SCc2ccccn2)nc1C1CCCN(C(=O)c2ccc3c(c2)OCO3)C1 (stereo not drawn),-19%,x,-25%,x
CCc1nc(N)nc(N)c1-c1ccc(NCCN)c([N+](=O)[O-])c1,u,x,4.5µM*,x
CC(C)C(=O)NC(c1ccco1)c1ccc2cccnc2c1O (stereo not drawn),x,-26%,u,-12%
CCN1CCCC1CNC(=O)c1cnn(-c2ncc3c(n2)-c2ccc(OC)cc2CC3)c1C1CC1 (stereo not drawn),i,x,-3%,x
CCC1CN(CC(=O)N(C)Cc2nc3ccccc3[nH]2)Cc2cc(OC)ccc2O1 (stereo not drawn),-10%,x,5%,x
CCOC(=O)/C=C1\SCC(=O)N1CC(=O)NC(c1ccccc1)c1ccccc1,i,28µM*,-11%,-14%
CCc1ccc(C2CC(c3ccc(C)cc3)Nc3nc(N)nn32)cc1 (stereo not drawn),100µM*,-5%,32µM*,u
Cc1cc(C)c(C(=O)COC(=O)c2ccc(NC(=O)CC#N)cc2)cc1C,-28%,6.3µM*,-3%,11%
N=C1SC(c2ccccc2)C(=O)N1c1ncc(Cc2ccccc2Cl)s1 (stereo not drawn),-11%,16µM*,-8%,-12%
CCCCNS(=O)(=O)c1ccc(NC(=O)C(Sc2ccccc2)c2ccccc2)cc1 (stereo not drawn),u,-32%,10µM*,-11%
Cc1cc(OCc2nc(N)nc(N)c2-c2ccc(Cl)c(Cl)c2)ccc1[N+](=O)[O-],0.89µM*,x,1µM*,x
COc1cccc2cc(C(=O)CS(=O)(=O)c3ccc(C(C)(C)C)cc3)c(=O)oc12,x,18µM*,x,-1%
N#Cc1c(Cl)nsc1NN,-24%,1.4µM*,-6%,-3%
CCOc1ccc(C(=O)Cn2c(=O)n3nc(CCn4nc(C)cc4C)nc3c3cc(OC)c(OC)cc32)cc1,3.5µM*,x,u,-8%
O=C(CN1CCCCCCC1)N/N=C/c1ccc([N+](=O)[O-])o1,11µM*,-35%,10µM*,0%
O=C1NC(c2cccc3ccccc23)Nc2ccc(Cl)cc21 (stereo not drawn),u,x,11µM*,x
O=C(c1cccnc1)c1cc2ccccc2[nH]1,-7%,-18%,-2%,0%
C/C(=N/NC(=O)c1cc(-c2cccc([N+](=O)[O-])c2)n[nH]1)c1cccc(O)c1,x,-60%,x,-4%
